Results on 18 compounds are retold here after PubChem BioAssay (EPA / NIEHS).

Assay [1] addresses Estrogen receptor (Homo sapiens) (UniProt P03372). Briefly: OT_ERa_GFPERaERE_0120: Odyssey Thera (OT) 2-hour HeLa Transcription Induction Assay for Estrogen Receptor (AID 2283382). The method, boiled down:
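HeLa, 384-well, 2 h chemical exposure; GFP reporter induction (ERE), fluorescence microscopy; high content image analysis; positive fitting direction vs DMSO.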

The target in assay [2] is Bile acid receptor (Homo sapiens) (UniProt Q96RI1). Briefly: OT_FXR_FXRSRC1_1440: Odyssey Thera (OT) 24-hour HEK293T Protein-Complementation Assay for Farnesoid X receptor/SRC-1 Co-activator (AID 2283384). The method, boiled down: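 Compounds are applied to human kidney HEK293T cells expressing bait and prey fused to reporter protein fragments; after 24 h, reconstituted reporter fluorescence is measured. Activity is fitted as signal gain over DMSO.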
Sequence of Bile acid receptor (Homo sapiens) (Q96RI1 whole entry, looked up, the tested form may be a part): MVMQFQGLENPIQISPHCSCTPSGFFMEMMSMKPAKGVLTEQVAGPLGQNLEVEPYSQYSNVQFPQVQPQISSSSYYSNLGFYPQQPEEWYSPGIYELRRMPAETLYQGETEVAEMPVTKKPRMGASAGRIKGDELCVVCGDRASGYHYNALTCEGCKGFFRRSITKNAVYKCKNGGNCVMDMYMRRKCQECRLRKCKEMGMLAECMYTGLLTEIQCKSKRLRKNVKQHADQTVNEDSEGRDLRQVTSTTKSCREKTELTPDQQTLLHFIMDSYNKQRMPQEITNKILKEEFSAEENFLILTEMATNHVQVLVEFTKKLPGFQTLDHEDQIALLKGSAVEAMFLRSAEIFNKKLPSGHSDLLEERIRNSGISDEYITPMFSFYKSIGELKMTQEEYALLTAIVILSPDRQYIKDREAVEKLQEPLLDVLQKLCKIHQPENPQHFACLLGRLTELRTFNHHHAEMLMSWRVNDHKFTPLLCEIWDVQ

The target of assay [3] is Retinoic acid receptor RXR-alpha (Homo sapiens) (UniProt P19793). Briefly: OT_NURR1_NURR1RXRa_0480: Odyssey Thera (OT) 8-hour HEK293T Protein Complementation Assay for Nurr1/retinoid X receptor (RXR) (AID 2283385). Summed up:
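8 h compound exposure, HEK293T; Nurr1/RXRα fragment complementation; fluorescence intensity; positive fitting direction vs DMSO baseline.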

The target is the same in assay [4]. Description: OT_NURR1_NURR1RXRa_1440: Odyssey Thera (OT) 24-hour HEK293T Protein Complementation Assay for Nurr1/retinoid X receptor (RXR) (AID 2283386). Summed up:
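Interaction of Nurr1 with RXRα brings fused reporter fragments together in human HEK293T cells, restoring a functional reporter. Fluorescence intensity is measured 24 h after chemical treatment, and values are analysed in the positive direction against DMSO.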

Assay [5] addresses Peroxisome proliferator-activated receptor gamma (Homo sapiens) (UniProt P37231). Briefly: OT_PPARg_PPARgSRC1_0480: Odyssey Thera (OT) 8-hour Protein-Complementation Assay for Peroxisome Proliferator-activated Receptor Gamma / SRC-1 Co-activator (AID 2283387).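 Further: nuclear to cytoplasmic split Venus YFP fluorescence ratio reporting PPARg SRC-1 interaction.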 The method, boiled down: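 Protein-fragment complementation of split Venus YFP reports PPARg/SRC-1 interaction in HEK293T (transfected 48 h before treatment), exposed 8 h. Readout: N/C fluorescence ratio at 488 nm from imaging, Draq5 for segmentation, positive fit relative to DMSO.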

Assay [6] has the same target. Briefly: OT_PPARg_PPARgSRC1_1440: Odyssey Thera (OT) 24-hour Protein-Complementation Assay for Peroxisome Proliferator-activated Receptor Gamma/ SRC-1 Co-activator (AID 2283388).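 Further: nuclear to cytoplasmic ratio of reconstituted Venus YFP fluorescence in fixed imaged cells.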 The method, boiled down: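 Readout: nuclear-to-cytoplasmic 488 nm fluorescence ratio, ≥350 cells per image, 8 images per well, after 24 h compound exposure of HEK293T expressing PPARg/SRC-1 split-YFP fusions. Activity fitted in positive direction against DMSO.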

A short description of assay [7]: CEETOX_H295R_11DCORT: CeeTox H295R High-throughput Steroidogenesis Assay for 11-Deoxycortisol (11DCORT) (AID 2283432; active means hit-call score of the fitted dose curve at least 0.9, where 1 is the maximum; inactive means score below 0.9;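 on AC50: 11-deoxycortisol secreted into the medium measured by LC-MS/MS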). The conditions noted are these: actives raise or lower the signal. Summed up: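 Human adrenal H295R cells were prestimulated with 10 uM forskolin for 48 h, then exposed to test chemical (0.1% DMSO final) for 48 h. Medium 11-deoxycortisol was quantified by MTBE extraction and HPLC-MS/MS; bidirectional fitting relative to DMSO.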

A short description of assay [8]: CEETOX_H295R_OHPROG: CeeTox H295R High-throughput Steroidogenesis Assay for OH-Progesterone (OHPROG) (AID 2283435; active means hit-call score of the fitted dose curve at least 0.9, where 1 is the maximum; inactive means score below 0.9;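 on AC50: 17alpha-hydroxyprogesterone secreted into medium measured by HPLC-MS/MS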). The settings on record: actives raise or lower the signal. Summed up:
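H295R, 10 uM forskolin prestim 48 h; cmpd in 0.1% DMSO 48 h; medium MTBE-extracted, HPLC-MS/MS for OH-progesterone; 7-pt std curve; bidirectional fit vs DMSO; MTT viability, chemicals diluted until viability >/=70%.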

Assay [9] is described as follows: CEETOX_H295R_CORTIC: CeeTox H295R High-throughput Steroidogenesis Assay for Corticosterone (CORTIC) (AID 2283437; active means hit-call score of the fitted dose curve at least 0.9, where 1 is the maximum; inactive means score below 0.9;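 further: corticosterone secreted into medium quantified by mass spectrometry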). The settings on record: actives raise or lower the signal. Summed up:
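H295R cells were prestimulated 48 h with 10 uM forskolin, then exposed 48 h to test chemical in 0.1% DMSO. Medium corticosterone was MTBE-extracted and quantified by HPLC-MS/MS; bidirectional fit versus DMSO baseline.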

SMILES strings stand for the structures. Inconclusive results are not listed. Active and inactive are the calls of the source. How the source made its calls, unless noted: active means hit-call score of the fitted dose curve at least 0.9, where 1 is the maximum; inconclusive means response in the unintended direction; inactive means score below 0.9.

Sequence of Estrogen receptor (Homo sapiens) (P03372 whole entry, looked up): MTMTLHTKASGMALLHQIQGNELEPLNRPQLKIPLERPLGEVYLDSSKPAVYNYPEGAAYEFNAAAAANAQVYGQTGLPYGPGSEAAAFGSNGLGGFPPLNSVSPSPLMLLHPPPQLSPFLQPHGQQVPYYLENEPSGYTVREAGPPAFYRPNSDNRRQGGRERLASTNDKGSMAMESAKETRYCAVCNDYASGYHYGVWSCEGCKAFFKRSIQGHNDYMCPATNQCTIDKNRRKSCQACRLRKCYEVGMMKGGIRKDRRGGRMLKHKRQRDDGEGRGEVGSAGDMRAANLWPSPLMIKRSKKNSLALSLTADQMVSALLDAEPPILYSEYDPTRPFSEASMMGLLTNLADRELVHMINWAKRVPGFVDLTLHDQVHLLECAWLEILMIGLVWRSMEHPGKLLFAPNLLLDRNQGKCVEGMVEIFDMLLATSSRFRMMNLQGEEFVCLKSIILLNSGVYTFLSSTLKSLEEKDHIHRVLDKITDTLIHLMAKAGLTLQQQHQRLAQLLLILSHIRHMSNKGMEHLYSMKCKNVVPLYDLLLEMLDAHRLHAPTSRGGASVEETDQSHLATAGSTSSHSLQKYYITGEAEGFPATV
Sequence of Peroxisome proliferator-activated receptor gamma (Homo sapiens) (P37231 whole entry, looked up, the tested form may be a part): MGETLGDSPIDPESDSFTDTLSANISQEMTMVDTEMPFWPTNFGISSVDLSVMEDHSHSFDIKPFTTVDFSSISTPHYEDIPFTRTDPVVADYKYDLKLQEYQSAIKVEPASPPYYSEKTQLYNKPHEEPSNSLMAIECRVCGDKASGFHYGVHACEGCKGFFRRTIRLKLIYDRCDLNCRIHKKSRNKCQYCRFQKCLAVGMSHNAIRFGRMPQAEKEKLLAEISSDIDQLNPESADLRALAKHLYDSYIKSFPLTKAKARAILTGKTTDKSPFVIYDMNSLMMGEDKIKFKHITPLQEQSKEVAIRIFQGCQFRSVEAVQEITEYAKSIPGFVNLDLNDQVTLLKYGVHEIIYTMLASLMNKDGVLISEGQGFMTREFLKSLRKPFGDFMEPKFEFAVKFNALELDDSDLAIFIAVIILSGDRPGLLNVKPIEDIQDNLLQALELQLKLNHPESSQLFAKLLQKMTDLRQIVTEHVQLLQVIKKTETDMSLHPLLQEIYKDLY
Sequence of Retinoic acid receptor RXR-alpha (Homo sapiens) (P19793 whole entry, looked up, the tested form may be a part): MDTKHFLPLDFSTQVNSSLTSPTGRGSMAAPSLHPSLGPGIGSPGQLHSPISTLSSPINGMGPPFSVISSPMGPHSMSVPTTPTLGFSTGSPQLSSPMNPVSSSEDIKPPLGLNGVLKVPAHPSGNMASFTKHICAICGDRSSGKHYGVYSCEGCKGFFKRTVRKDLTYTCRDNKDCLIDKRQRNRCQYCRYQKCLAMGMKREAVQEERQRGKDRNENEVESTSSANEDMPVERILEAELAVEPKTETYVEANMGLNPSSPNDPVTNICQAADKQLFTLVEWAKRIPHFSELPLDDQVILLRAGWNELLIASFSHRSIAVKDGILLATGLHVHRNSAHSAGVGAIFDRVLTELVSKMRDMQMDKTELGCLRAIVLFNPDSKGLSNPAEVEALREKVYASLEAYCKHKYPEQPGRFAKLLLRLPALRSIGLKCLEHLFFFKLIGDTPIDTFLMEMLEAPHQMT

With `CCCCCCCCC=O`, the compound was classed as inactive in assay [1], in assay [2], in assay [3], in [4], in [5] and in [6].
A word on the AC50: it is the concentration at which the activity in the assay is half-maximal. For the compound `Cc1ccc(S)cc1`, the call in assay [1], in assay [5] and in assay [6] was inactive. For the same compound, the AC50 in assay [3] is 79.4 µM (active); in assay [4], 79.8 µM (active).
Turning to `CCC(=O)/C=C/C1C(C)=CCCC1(C)C` (stereo unspecified), the AC50 in assay [2] was 82.5 µM (active); in assay [3], 78.4 µM (active). Moreover, the outcome in assay [4], in assay [5] and in [6] was inactive.
`O=C1c2ccccc2C(=O)N1SC1CCCCC1`: the AC50 in assay [1] is 36.3 µM (active).
Regarding `CCC/C=C/C=O`, the result in assay [1], in [5] and in assay [6] was inactive.
As for `CCCCOCCOCCOCCOCCO`, the compound was classed as inactive in [1], in assay [3], in assay [4], in assay [5] and in assay [6].
Regarding `O=C1NC(=O)c2ccccc21`, the call in assay [2], in [3], in assay [4], in [5] and in assay [6] was inactive.
As for `O=Nc1ccc(Nc2ccccc2)cc1`, the AC50 is 28.2 µM (active) in assay [1] and 0.707 µM (active) in assay [3]. For the same compound, the outcome in assay [5] and in assay [6] was inactive.
`NCCCN1CCOCC1`: the outcome in [1], in assay [3], in [5] and in assay [6] was inactive.
Regarding `CN(C)CCCN`, the outcome in assay [1], in assay [2], in assay [4], in assay [5] and in [6] was inactive.
With `CC(C)c1cccc(O)c1`, the compound was called inactive in assay [1], in assay [3], in assay [4], in assay [5], in [6] and in assay [7]. Further, the call in assay [9] was inactive. The AC50 in [8] was 39 µM (active).
Consider `c1ccc(CCCc2ccccn2)cc1`, for which the call in assay [1], in assay [2], in assay [3], in assay [5], in assay [6] and in [8] was inactive.
As to `OCCN1CCNCC1`, the outcome in assay [1], in assay [2], in assay [3], in [4], in assay [5] and in [6] was inactive.
On to `CCN(CC)c1ccc2c(-c3ccccc3C(=O)O)c3ccc(=[N+](CC)CC)cc-3oc2c1`, for which the outcome in assay [1] was inactive. Further, the AC50 in [2] was 38.9 µM (active); in [3] it was 12.7 µM (active); in [4], 16.1 µM (active); in assay [5] it was 12.2 µM (active); in assay [6], 12 µM (active).
As for `CCCCCCCCCC=O`, the result in assay [1], in assay [3], in assay [4], in assay [5] and in [6] was inactive.
`NC(=O)Nc1ccc(Cl)cc1`: the outcome in assay [1], in [4], in assay [5], in assay [6], in [7] and in [8] was inactive. In addition, the AC50 in assay [9] was 27.6 µM (active).
As to `CCCCc1ccc(N)cc1`, the call in assay [1], in assay [4], in assay [5] and in assay [6] was inactive.
Regarding `CC1COc2ccccc2N1C(=O)C(Cl)Cl` (stereo unspecified), the outcome in assay [1], in [3], in assay [5] and in assay [6] was inactive. In addition, the AC50 in [7] was 25.2 µM (active); in assay [9], 9.46 µM (active).
